PubChem BioAssay AID602310 (National Center for Advancing Translational Sciences (NCATS), 2012)
Hit rate of the full screen: of about 410,000 compounds, about 310 (0.076%) were called active. Roughly 2% stayed inconclusive and do not appear here. The sample as a whole holds a higher share of actives than the screen did. A number with no mark means an inactive call. Calls follow the shape of the dose curve; as a rule, active = well fitted curve in the direction sought with a large enough effect; inconclusive = small, poorly fitted or top-dose-only effect; inactive = flat fitted curve, though single readings scatter.

The molecules below were run against DNA dC->dU-editing enzyme APOBEC-3G (Homo sapiens) (UniProt Q9HC16) (assay: qHTS for Inhibitors of Vif-A3G Interactions: qHTS). Conditions: HeLa A3G-eYFP + Vif (tagged APOBEC3G with the HIV-1 protein that degrades it), YFP fluorescence, overnight; series mostly up to 46.1 µM; activity, negative = active: at the top concentration.
Chain of DNA dC->dU-editing enzyme APOBEC-3G (Homo sapiens) (Q9HC16 whole entry, looked up): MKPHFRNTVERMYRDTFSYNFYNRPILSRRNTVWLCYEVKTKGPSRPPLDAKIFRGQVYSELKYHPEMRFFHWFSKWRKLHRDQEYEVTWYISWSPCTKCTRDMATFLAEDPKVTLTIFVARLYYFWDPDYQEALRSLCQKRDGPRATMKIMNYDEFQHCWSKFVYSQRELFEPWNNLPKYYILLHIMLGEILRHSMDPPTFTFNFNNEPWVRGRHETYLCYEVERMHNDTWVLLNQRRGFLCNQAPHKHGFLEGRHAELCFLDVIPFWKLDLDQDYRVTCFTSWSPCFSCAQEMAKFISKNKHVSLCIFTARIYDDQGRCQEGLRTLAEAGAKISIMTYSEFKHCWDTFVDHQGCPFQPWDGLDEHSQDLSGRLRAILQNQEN
Source text: The recent discovery and characterization of host restriction factors, which provide a potent defense to invading retroviruses, has provided new targets for antiviral drug development. APOBEC3G (A3G) and APOBEC3F (A3F) are potent cytidine deaminases that block HIV-1 replication; HIV-1 expresses the Vif protein, which counteracts A3G and A3F by binding to them and inducing their proteasomal degradation. The Vif-A3G and Vif-A3F interactions provide two potential targets for development of small molecules which can interfere with the ability of Vif to degrade A3G or A3F. […] To identify inhibitors that can interfere with Vif mediated degradation of A3G and A3F, we have developed Hela cell lines that stably express A3G or A3F tagged with eYFP at the C-terminal end (A3G-eYFP or A3F-eYFP, respectively) and Vif. In the absence of an inhibitor, Vif induces degradation of A3G-eYFP and A3F-eYFP, and the cells are not fluorescent. In the presence of an inhibitor, it is expected that Vif will be unable to degrade A3G-eYFP and/or A3F-eYFP, resulting in an increase in yellow fluorescence. In this assays Vif A3G was screened against the Molecular Library Small Molecule Repository (MLSMR). NIH Chemical Genomics Center [NCGC] NIH Molecular Libraries Probe Centers Network [MLPCN] MLPCN Grant: MH093245 Assay Submitter (PI): Vinay Pathak, National Cancer Institute
5 uL of 700 cells/well of A3G-YFP cells are dispensed into black, clear bottom plates. The plates are incubated overnight at 37 deg C. 23 nL of compounds are added by pintool. The plates are incubated overnight at 37 deg C and then read on the TTP Acumen (Ex 488/ Em 500-530).
% is scaled to controls: 0 for no effect and ±100 for the full control effect; potency is read from the fitted curve at half-maximal effect.
Also: nearly all actives have a fitted effect of over 60% in size.
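For activity, negative = active in this document: hits raise eYFP signal because A3G escapes Vif-driven loss.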

SMILES | activity, negative = active [%] | Potency
CCOC(=O)c1scc(-c2ccc(C)cc2)c1S(=O)(=O)Nc1cc(C)ccc1C | 2.25 | 
CC1CCc2noc(NC(=O)c3ccc([N+](=O)[O-])cc3)c2C1 (centres undefined) | -0.497 | 
O=C(CSc1nc(-c2cccc(F)c2)[nH]c1-c1ccccc1)Nc1ccc2c(c1)OCO2 | 1.68 | 
O=C(Nc1ccc(Cl)cc1)c1cnn2c1NC(=C1CC1)C=C2C(F)F | -0.955 | 
COc1cc(OC)c(OC)cc1/C=C1\C=Cc2ccccc21 | -27.6 | 
S=c1[nH]c(=S)c2n[nH]nc2[nH]1 | 4.48 | 
OC(Cc1ccc2ccccc2n1)c1ccc(Cl)c(Cl)c1 (centres undefined) | -0.459 | 
CCOC(=O)c1cc2c(=O)n3ccccc3nc2n(CC2CCCO2)c1=NC(=O)c1ccccc1Br (centres undefined) | -6.1 | 
Cc1nc2nc(SCC(=O)N(Cc3ccccc3)C(C)C)nn2c(C)c1Cc1ccccc1Cl | -4.58 | 
CCCCN1C(=O)c2[nH]nc(-c3ccccc3O)c2C1c1cccc(OCc2ccccc2)c1 (centres undefined) | -29.4 | 
CCOc1ccc(N(CC)S(=O)(=O)N2CCCC(C(=O)Nc3ccc(C(C)=O)cc3)C2)cc1 (centres undefined) | 3.2 | 
COc1cccc(NC(=O)Cn2c(=O)cc(C)c3c(C)nn(-c4cccc(F)c4)c32)c1 | 0.977 | 
NC(=O)Nc1ccc(/C=C/c2ccnc3ccccc23)cc1 | -8.22 | 
Nc1nc(N)c(N=O)c(N)n1 | -0.374 | 
O=C1C[C@H]2C=CCc3cccc(c32)CN1Cc1ccccc1 | 1.8 | 
CC1(C)Cc2ccccc2-c2c[nH]c(=O)n21 | 1.1 | 
CCOC(=O)c1ccc(-c2ccc(/C=C(\C#N)C(=O)Nc3ccc(C)cc3)o2)cc1 | 2.39 | 
Cc1ccc(C(=O)COC(=O)C(Cc2c[nH]c3ccccc23)NC(=O)c2ccc(Br)cc2)cc1 (centres undefined) | 2.11 | 
N#Cc1ccc[n+](CC(=O)c2ccc(O)c(O)c2)c1 | 1.87 | 
Nc1ncnc2nnsc12 | -0.535 | 
COc1ccc(OC)c(NC(=O)CSc2nc3ccccc3nc2N2CCCCC2)c1 | -8.14 | 
CCOc1ccc(C(=O)/C=C/c2cn(CC(O)CN3CCCCCC3)c3ccccc23)cc1 (centres undefined) | -4.47 | 

SMILES | activity, negative = active [%] | Potency
CC1(C)CC(=O)c2cc(C(=O)NCc3ccccc3)c(=O)[nH]c2C1 | -3.12 | 
CCc1ccc(Nc2nn3c(=O)c4cc5c(cc4nc3s2)OCO5)cc1 | 3.36 | 
CC1(C)C=Cc2c(ccc(C(=O)/C=C/c3ccccc3)c2O)O1 | -4.83 | 
Cc1c(-c2nsc(NC(=O)c3cccc(Cl)c3)n2)nnn1-c1ccccc1C(F)(F)F | 4.58 | 
COc1ccc(CCN2C(=O)N(c3cccc(OC)c3)C(=O)C2CC(=O)Nc2ccccc2)cc1 (centres undefined) | 3.95 | 
O=C(COC(=O)c1ccccc1OCCOc1ccccc1)Nc1cccc(Br)c1 | 0.386 | 
CN(C)c1ccc(/C=C2\C=Cc3ccccc32)cc1Br | -3.17 | 
COc1ccc(CN2CCC(=O)c3ccccc3S2(=O)=O)cc1 | -0.629 | 
Cc1cc(NC(=O)C2CCC(CNS(=O)(=O)c3ccc(Br)s3)CC2)ccc1Br (centres undefined) | 0.952 | 
CCCCC(CCCC)c1ccc(C=Nc2ccc(/C=C/c3ccnc4ccccc34)cc2)cc1 | -7.47 | 
CC(C)(C)n1ncc2c(=O)n(Cc3ccc(C(=O)c4ccccc4)cc3)cnc21 | -0.656 | 
O=[N+]([O-])c1ccc(/C=C/c2ccc3cccnc3c2)cc1 | -2.68 | 
COc1ccc(CNC(=O)c2ccc3c(c2)nc2n3CCOC2)c(OC)c1 | 2.94 | 
O=S(=O)(c1cccc(C(F)(F)F)c1)N1CCN(c2nc(-c3cccs3)nc3ccccc23)CC1 | 0.472 | 
Cc1cccc(-c2nnc(SC(C)C(=O)Nc3ccccc3)n2C)c1 (centres undefined) | -0.805 | 
Cc1ccc(Cl)cc1N1CCN(C(=O)c2cn(C)c3ccc(S(=O)(=O)N(C)C4CCCCC4)cc3c2=O)CC1 | 0.271 | 
Cc1ccc2nc(/C(C#N)=C/c3ccc(-c4ccc(C(=O)OC(C)C)cc4)o3)[nH]c2c1 |  | 2000 nM (active)
O=C(Nc1ccccc1F)C(c1ccccc1)N1Cc2ccccc2C1=O (centres undefined) | -0.9 | 
Cc1ccc2onc(CC(=O)N3CCN(c4ccc(Cl)cc4)CC3)c2c1 | 0.252 | 
COc1cc(NC(=O)CN2CCN(S(=O)(=O)c3ccc(Br)cc3)CC2)cc(OC)c1 | 6.1 | 
CN(CCC#N)c1ccc(C=O)cc1 | 2.45 | 
COc1ccc(CCNC(=O)c2ccc(CSCc3ccc(C)cc3)o2)cc1OC | 4.58 | 

SMILES | activity, negative = active [%] | Potency
Cc1[nH]c2ccccc2c1C(=O)C(=O)N(C)c1ccccc1 | 0.569 | 
CCc1ccc(S(=O)(=O)n2ccnc2)cc1 | 0.941 | 
CCC(C)NC(=O)Cn1c(=O)n(-c2ccc(Cl)cc2)c(=O)c2c3c(sc21)CCCC3 (centres undefined) | -2.77 | 
CCN(C(=O)CSc1nnc(C)n2c1cc1occc12)c1ccccc1 | -4.9 | 
CS(=O)c1ccc(/C=C2\C=Cc3ccccc32)cc1 (centres undefined) | -4.01 | 
CC(C)(C)c1ccc(C(=O)NCC(c2ccc(Cl)cc2)N2CCOCC2)cc1 (centres undefined) | 1.59 | 
Cc1cccc(CN2Cc3cccc4c3[C@H](C=CC4)CC2=S)c1 | 3.11 | 
COc1ccc(C2/C=C\CN(Cc3ccco3)C(C)C(=O)N2Cc2ccc(F)cc2)cc1 (centres undefined) | 3.73 | 
CCCCn1c(CNC(=O)C23CC4CC(CC(C4)C2)C3)nnc1SCC(=O)Nc1ccc(C)cc1 | -0.393 | 
N#Cc1ccc[n+](CC(=O)c2ccc(F)cc2)c1 | -2.66 | 
CSc1n[nH]c(-c2ccco2)n1 | -3.31 | 
CCc1nn(CC(=O)Nc2cccc(C)c2C)c(=O)c2cc3sccc3n12 | 2.56 | 
O=C(O)c1c(Br)c(Br)c(Br)c(Br)c1C1c2ccc(O)cc2Oc2cc(O)ccc21 | 3.84 | 
C(=Nc1ccc(/C=C/c2ccnc3ccccc23)cc1)c1cc2c3c(c1)CCCN3CCC2 | 2.24 | 
Cc1c(CCO)sc[n+]1CC(=O)c1ccc2ccccc2c1 | 0.145 | 
CN(C)c1ccc(/C=c2\[nH]c(=O)/c(=C/c3ccc(N(C)C)cc3)[nH]c2=O)cc1 | -0.485 | 
CCOc1n[nH]c(-c2ccccc2)n1 | 3.57 | 
O=C(NCC(c1ccco1)S(=O)(=O)c1cccs1)c1ccc(F)cc1 (centres undefined) | -0.334 | 
Cc1c(Cl)cccc1NC(=O)CCS(=O)(=O)c1ccc2c(c1)oc(=O)n2C | 1.33 | 
OC(CBr)C[n+]1cccc2cc(Br)ccc21 (centres undefined) | -3.43 | 
